Test results reported in PubChem BioAssay (EPA / NIEHS).
Records with an inconclusive call do not appear. The source made the active and inactive calls. The calls were made as follows, unless noted: active = hit-call score of the fitted dose curve at least 0.9, where 1 is the maximum; inactive = score below 0.9.

How the values were obtained:
[1] = ACEA_ER_80hr: ACEA Biosciences xCELLigence Real-Time Cell Analysis on Estrogen Receptor Agonism for Proliferation (AID 2282667; active = hit-call score of the fitted dose curve at least 0.9, where 1 is the maximum); settings: T47D proliferation, impedance (xCELLigence), 80 h
In short: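 Estrogen-driven proliferation is captured as electrode impedance in T47D cells 80 h after compound addition. Test articles ran at 8 concentrations, 1:4 dilutions from 100 uM final, in two replicate plates.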

[2] = ATG_CRE_CIS: Attagene CIS-FACTORIAL HepG2 Assay for human cAMP Responsive Element (CRE) binding protein 3 (AID 2282926); settings: HepG2 CRE cis-reporter, Attagene multiplexed mRNA; actives raise or lower the signal
In short: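 Transfected HepG2 were treated for 24 hours, then RNA was extracted and reporter cDNA amplified with sequence-specific primers. Labelled fragments were separated by capillary electrophoresis, and the CRE signal was fitted bidirectionally with DMSO as baseline.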

[3] = target: CCAAT/enhancer-binding protein beta (Homo sapiens) (UniProt P17676); assay: ATG_C_EBP_CIS: Attagene CIS-FACTORIAL HepG2 Assay for human CCAAT/Enhancer Binding Protein (C/EBP) beta (AID 2282927); settings: HepG2 Attagene cis-factorial transcription factor reporter; actives raise or lower the signal
Chain of CCAAT/enhancer-binding protein beta (Homo sapiens) (P17676 whole entry, looked up): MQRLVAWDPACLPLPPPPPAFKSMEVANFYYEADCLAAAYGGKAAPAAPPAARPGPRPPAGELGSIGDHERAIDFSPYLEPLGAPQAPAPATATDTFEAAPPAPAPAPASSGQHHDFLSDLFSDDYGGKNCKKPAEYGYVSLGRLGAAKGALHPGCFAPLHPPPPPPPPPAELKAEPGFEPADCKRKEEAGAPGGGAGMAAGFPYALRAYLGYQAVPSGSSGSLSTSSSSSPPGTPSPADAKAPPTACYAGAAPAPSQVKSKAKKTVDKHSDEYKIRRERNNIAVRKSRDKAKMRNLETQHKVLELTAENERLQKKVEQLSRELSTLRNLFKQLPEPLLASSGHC
In short: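 HepG2, transient MRTU transfection, 24 h treatment. RT-PCR plus CE fluorescence; DMSO negative control, bidirectional fit.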

[4] = ATG_CMV_CIS: Attagene CIS-FACTORIAL HepG2 Assay for human CMV (Internal Marker) (AID 2282928); settings: HepG2 CMV promoter reporter, transcription factor profiling; actives raise or lower the signal;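 also: endpoint acts as a background internal control marker rather than a target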
In short: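 Cell system: HepG2, transiently transfected multiple reporter units under cis promoters. Exposure: 24 h. Detection: RT-PCR, FAM labeling, HpaI digestion, capillary electrophoresis. Analysis: bidirectional, DMSO baseline.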

[5] = ATG_DR4_LXR_CIS: Attagene CIS-FACTORIAL HepG2 Assay for human Liver X Receptor (LXR), DR4 submotif (AID 2282929); settings: HepG2 Attagene DR4 cis-reporter, mRNA transcription; actives raise or lower the signal
In short: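 Readout: reporter transcript fluorescence after RT-PCR and capillary electrophoresis, fitted bidirectionally against DMSO controls. Human HepG2 liver cells carried transiently transfected multiplexed reporter constructs; endogenous transcription factor activity measured 24 h post-dosing.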

[6] = target: Aryl hydrocarbon receptor (Homo sapiens) (UniProt P35869); assay: ATG_Ahr_CIS: Attagene CIS-FACTORIAL HepG2 Assay for human Aryl Hydrocarbon Receptor (Ahr) (AID 2282930); settings: HepG2 AhR cis-factorial reporter transcription; actives raise or lower the signal
Chain of Aryl hydrocarbon receptor (Homo sapiens) (P35869 whole entry, looked up): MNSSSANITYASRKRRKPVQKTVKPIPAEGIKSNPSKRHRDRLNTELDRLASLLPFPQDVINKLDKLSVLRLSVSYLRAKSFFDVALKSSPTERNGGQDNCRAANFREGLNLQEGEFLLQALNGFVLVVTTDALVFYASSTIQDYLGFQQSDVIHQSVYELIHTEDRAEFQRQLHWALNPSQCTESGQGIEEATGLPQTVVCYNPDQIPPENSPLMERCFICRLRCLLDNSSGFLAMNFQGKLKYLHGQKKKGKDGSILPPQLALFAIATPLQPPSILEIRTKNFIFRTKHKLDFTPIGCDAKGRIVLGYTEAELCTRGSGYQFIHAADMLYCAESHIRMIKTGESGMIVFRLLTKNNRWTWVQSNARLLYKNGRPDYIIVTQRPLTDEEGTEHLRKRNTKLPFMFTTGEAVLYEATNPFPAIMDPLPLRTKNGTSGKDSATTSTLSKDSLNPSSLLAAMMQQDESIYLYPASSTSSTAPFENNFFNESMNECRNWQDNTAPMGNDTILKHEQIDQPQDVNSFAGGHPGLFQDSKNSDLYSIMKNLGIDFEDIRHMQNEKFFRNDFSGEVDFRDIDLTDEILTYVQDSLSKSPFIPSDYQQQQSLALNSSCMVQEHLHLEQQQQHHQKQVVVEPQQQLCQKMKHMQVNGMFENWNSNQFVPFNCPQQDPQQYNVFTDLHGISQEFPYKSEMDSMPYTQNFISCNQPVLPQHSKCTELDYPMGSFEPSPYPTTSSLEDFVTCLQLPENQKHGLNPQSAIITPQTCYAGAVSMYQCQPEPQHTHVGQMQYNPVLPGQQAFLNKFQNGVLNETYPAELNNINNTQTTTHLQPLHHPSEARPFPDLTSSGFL
In short: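 Endogenous factor activity is tracked through cis-promoter reporter units transfected into HepG2 cells. Transcript levels at 24 h are read by fluorescent RT-PCR and capillary electrophoresis, with activity in either direction scored relative to DMSO.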

[7] = ATG_AP_1_CIS: Attagene CIS-FACTORIAL HepG2 Assay for human Activator Protein 1 (AP-1) (AID 2282931); settings: HepG2 Attagene cis-factorial AP-1 reporter mRNA; actives raise or lower the signal
In short: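 Reporter transcripts were measured 24 h after dosing by RT-PCR and capillary electrophoresis of fluorescent fragments. Cells: HepG2 carrying transfected cis-regulated reporter constructs reading endogenous factor activity. Gain or loss fitted against DMSO.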

[8] = ATG_AP_2_CIS: Attagene CIS-FACTORIAL HepG2 Assay for human Activator Protein 2 (AP-2) (AID 2282932); settings: HepG2 AP-2 cis-reporter, Attagene transcription factor profiling; actives raise or lower the signal
In short: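 HepG2 cells transiently transfected with cis-element reporter units and exposed for 24 h. Reporter mRNA measured by RT-PCR, FAM labelling, HpaI digestion and capillary electrophoresis. Changes in either direction fitted relative to DMSO.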

[9] = ATG_BRE_CIS: Attagene CIS-FACTORIAL HepG2 Assay for human Bone Morphogenetic Protein (BMP) Response Element (BRE) (AID 2282933); settings: HepG2 BMP response element reporter, Attagene transcription factor profiling; actives raise or lower the signal
In short: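 Endogenous transcription factor activity read in transiently transfected HepG2 cells after 24 h chemical exposure. Bidirectional curve fitting against DMSO; readout is reporter transcript level by RT-PCR with capillary electrophoresis of labelled products.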

[10] = target: Transcription factor E2F1 (Homo sapiens) (UniProt Q01094); assay: ATG_E2F_CIS: Attagene CIS-FACTORIAL HepG2 Assay for human E2F Transcription Factor 1 (AID 2282935); settings: HepG2 Attagene cis-reporter, E2F reporter RNA transcripts; actives raise or lower the signal
Chain of Transcription factor E2F1 (Homo sapiens) (Q01094 whole entry, looked up): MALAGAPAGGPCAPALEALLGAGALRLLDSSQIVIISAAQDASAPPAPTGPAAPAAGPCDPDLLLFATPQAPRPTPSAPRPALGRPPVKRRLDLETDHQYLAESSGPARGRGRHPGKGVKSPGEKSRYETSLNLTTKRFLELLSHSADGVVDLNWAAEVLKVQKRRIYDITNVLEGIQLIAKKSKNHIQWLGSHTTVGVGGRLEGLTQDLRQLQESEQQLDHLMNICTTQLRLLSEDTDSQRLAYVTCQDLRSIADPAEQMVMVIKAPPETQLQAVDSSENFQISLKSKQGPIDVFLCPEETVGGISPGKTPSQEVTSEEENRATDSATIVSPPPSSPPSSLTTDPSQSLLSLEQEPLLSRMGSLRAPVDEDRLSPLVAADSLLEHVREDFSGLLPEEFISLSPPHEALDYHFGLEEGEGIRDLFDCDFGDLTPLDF
In short: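 Endogenous E2F1 activity read through cis-promoter reporter units transfected into HepG2. After 24 h compound treatment, reporter mRNA measured by RT-PCR, HpaI digestion and capillary electrophoresis. Bidirectional fit versus DMSO.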

[11] = ATG_E_Box_CIS: Attagene CIS-FACTORIAL HepG2 Assay for human Enhancer Box (E-box) (AID 2282936); settings: HepG2 E-box cis-reporter transcription, actives raise or lower the signal
In short: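 HepG2 cells transiently transfected with multiplexed cis-element reporter units, dosed 24 h; reporter mRNA quantified by RT-PCR, 6-FAM labelling, HpaI digestion and capillary electrophoresis. E-box (USF1) signal fitted bidirectionally vs DMSO.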

[12] = ATG_M_61_CIS: Attagene CIS-FACTORIAL HepG2 Assay for M61 Transcription Factor (Internal Marker) (AID 2282937); settings: HepG2 Attagene CIS-FACTORIAL M61 internal marker reporter; actives raise or lower the signal
In short: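 Readout: fluorescent reporter mRNA fragments resolved by capillary electrophoresis after RT-PCR. Transiently transfected human HepG2 cells carried MRTU constructs reporting endogenous TF activity; 24 h chemical exposure; gain or loss of signal fitted relative to DMSO.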

[13] = ATG_EGR_CIS: Attagene CIS-FACTORIAL HepG2 Assay for human Early Growth Response 1 (EGR1) (AID 2282938); settings: HepG2 Attagene CIS-FACTORIAL EGR reporter mRNA; actives raise or lower the signal
In short: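 Read-out: fluorescent reporter-mRNA fragments resolved by capillary electrophoresis after RT-PCR, 24 h post-dose in transiently transfected HepG2. Endogenous transcription-factor activity reported via cis-element-regulated reporter units; gain or loss fitted relative to DMSO.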

[14] = ATG_M_19_CIS: Attagene CIS-FACTORIAL HepG2 Assay for M19 Transcription Factor (Internal Marker) (AID 2282939); settings: HepG2 Attagene CIS-FACTORIAL M19 internal marker reporter; actives raise or lower the signal
In short: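 Internal marker readout, fitted in both directions against DMSO, from HepG2 cells carrying transfected cis-element reporter constructs; RT-PCR and capillary electrophoresis of reporter mRNA after 24 h exposure.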

[15] = ATG_ERE_CIS: Attagene CIS-FACTORIAL HepG2 Assay for Estrogen Response Element (ERE) (AID 2282940); settings: HepG2 ERE cis-reporter, Attagene RNA transcript; actives raise or lower the signal
In short: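 After 24 h compound treatment, RNA from transfected HepG2 cells was reverse-transcribed, reporter cDNA PCR-amplified, FAM-labelled, HpaI-cut and resolved by capillary electrophoresis. ERE-driven cis reporter transcripts reflect endogenous factors; gain or loss scored against DMSO.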

[16] = ATG_Ets_CIS: Attagene CIS-FACTORIAL HepG2 Assay for human Erythroblast Transformation Specific (ETS) (AID 2282941); settings: HepG2 ETS cis-reporter transcription, actives raise or lower the signal
In short: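 After transient cis-reporter transfection, HepG2 cells receive test chemical for 24 h. Reporter mRNA levels, measured by RT-PCR and capillary electrophoresis fluorescence, are analysed bidirectionally relative to the DMSO baseline.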

[17] = target: Hepatocyte nuclear factor 3-beta (Homo sapiens) (UniProt Q9Y261); assay: ATG_FoxA2_CIS: Attagene CIS-FACTORIAL HepG2 Assay for human Forkhead box A2 (FOXA2) (AID 2282942); settings: HepG2 cis-reporter transcription factor activity, 24 h; actives raise or lower the signal
Chain of Hepatocyte nuclear factor 3-beta (Homo sapiens) (Q9Y261 whole entry, looked up): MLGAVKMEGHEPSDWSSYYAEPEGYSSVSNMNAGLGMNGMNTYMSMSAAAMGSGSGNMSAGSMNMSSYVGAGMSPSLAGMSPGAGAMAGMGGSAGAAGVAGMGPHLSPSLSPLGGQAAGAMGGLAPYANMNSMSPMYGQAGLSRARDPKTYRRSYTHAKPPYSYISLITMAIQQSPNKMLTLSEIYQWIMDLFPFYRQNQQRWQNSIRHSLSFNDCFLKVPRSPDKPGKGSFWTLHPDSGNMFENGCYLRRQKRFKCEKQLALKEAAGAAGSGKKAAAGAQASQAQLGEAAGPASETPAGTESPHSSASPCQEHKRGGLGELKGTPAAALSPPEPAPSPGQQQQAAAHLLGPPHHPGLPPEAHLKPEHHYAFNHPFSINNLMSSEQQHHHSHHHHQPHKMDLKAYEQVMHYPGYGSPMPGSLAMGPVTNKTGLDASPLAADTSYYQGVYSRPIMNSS
In short: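 Readout: fluorescent reporter transcripts resolved by capillary electrophoresis after RT-PCR. Transiently transfected HepG2, 24 h compound exposure, endogenous TF activity at cis promoter elements. Gain or loss of signal fitted relative to DMSO.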

[18] = ATG_FoxO_CIS: Attagene CIS-FACTORIAL HepG2 Assay for human Forkhead box O (FoxO) (AID 2282943); settings: HepG2 Attagene cis-reporter, FoxO element, mRNA; actives raise or lower the signal
In short: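 Transfected HepG2 reporter cells exposed to test chemical for 24 h; reporter RNA measured by reverse transcription, PCR and fluorescent capillary electrophoresis; curves fitted for increases and decreases against DMSO.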

[19] = ATG_GATA_CIS: Attagene CIS-FACTORIAL HepG2 Assay for human GATA Binding Protein (AID 2282944); settings: HepG2 GATA cis-element reporter, Attagene multiplex mRNA; actives raise or lower the signal
In short: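 Reporter transcripts from a GATA cis-regulated unit, among multiplexed reporters in transfected HepG2 cells, were measured by RT-PCR with capillary electrophoresis after 24 h dosing. Induction or loss scored relative to DMSO.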

[20] = target: Retinoic acid receptor alpha (Homo sapiens) (UniProt P10276); assay: ATG_DR5_RAR_CIS: Attagene CIS-FACTORIAL HepG2 Assay for human Retinoic Acid Receptor Alpha (RARE), DR5 submotif (AID 2282934); settings: HepG2 Attagene cis-factorial RARE DR5 reporter, mRNA; actives raise or lower the signal
Chain of Retinoic acid receptor alpha (Homo sapiens) (P10276 whole entry, looked up): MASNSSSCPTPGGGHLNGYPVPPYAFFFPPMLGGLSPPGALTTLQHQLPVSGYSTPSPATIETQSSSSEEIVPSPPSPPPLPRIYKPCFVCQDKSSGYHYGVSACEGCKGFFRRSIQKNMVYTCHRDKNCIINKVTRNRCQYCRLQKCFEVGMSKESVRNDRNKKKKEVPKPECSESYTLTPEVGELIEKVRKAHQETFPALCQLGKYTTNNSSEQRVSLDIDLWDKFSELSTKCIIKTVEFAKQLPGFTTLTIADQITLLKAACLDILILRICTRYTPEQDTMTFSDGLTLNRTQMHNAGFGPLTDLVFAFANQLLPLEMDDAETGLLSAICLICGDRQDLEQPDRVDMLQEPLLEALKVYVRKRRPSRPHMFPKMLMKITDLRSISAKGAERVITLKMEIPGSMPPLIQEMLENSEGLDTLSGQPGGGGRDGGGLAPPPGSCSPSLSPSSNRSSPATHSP
In short: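 After 24 h of chemical exposure, transiently transfected HepG2 cells were lysed for total RNA; the DR5-regulated reporter transcript was quantified via RT-PCR and capillary electrophoresis, with activity fitted bidirectionally against DMSO.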

Measured: AC50

COCCC(=O)OC
not listed: [20]
inactive: all other assays above

OCC(F)(F)C(F)(F)C(F)(F)CO
not listed: [20]
inactive: all other assays above

CC(C)C(=O)OCc1ccccc1
not listed: [7]
inactive: all other assays above

CCOC(=O)CC(=O)C(F)(F)C(F)(F)F
active: [1] 9.87 µM
not listed: [7] | [17]
inactive: all other assays above
